Most compounds without a hit are left out; they make up all but 3% or so of the library.
HIF-2a block = inhibitors of HIF-2a; 786-0 RCC cells HIF-2a reporter, luciferase luminescence, overnight; inhibition, % at 18.8 µM; 360,000 compounds, 0.72% hits;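 active = inhibition of the luminescence signal of 40% or more relative to plate controls, in a single-dose primary screen at 18.75 µM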
ABHD5-PLIN5 inh = inhibitors of human ABHD5-perilipin-5 interaction; Split G. princeps luciferase complementation, luminescence, 4 h; AID 602281; 360,000 compounds, 0.78% hits; inhibition, % at 4 µM;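 active = inhibition above the mean inhibition across every tested compound plus 3 SD, cut at about 22% in these data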;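 also: 0% = DMSO only wells and the 100% control is not disclosed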
Target sequence (Q00G26 whole entry, looked up): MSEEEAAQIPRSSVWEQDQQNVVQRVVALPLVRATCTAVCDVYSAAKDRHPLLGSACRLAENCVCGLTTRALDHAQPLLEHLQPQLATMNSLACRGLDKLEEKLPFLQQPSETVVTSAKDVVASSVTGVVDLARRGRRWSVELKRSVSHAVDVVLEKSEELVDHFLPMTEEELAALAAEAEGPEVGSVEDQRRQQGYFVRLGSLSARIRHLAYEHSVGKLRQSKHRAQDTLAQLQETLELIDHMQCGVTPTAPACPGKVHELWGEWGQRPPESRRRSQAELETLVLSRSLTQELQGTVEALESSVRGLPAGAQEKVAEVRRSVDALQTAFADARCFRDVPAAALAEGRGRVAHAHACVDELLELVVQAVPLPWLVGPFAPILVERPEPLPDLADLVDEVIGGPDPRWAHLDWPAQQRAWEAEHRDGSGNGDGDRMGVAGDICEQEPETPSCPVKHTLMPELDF
Target sequence (Q8WTS1 whole entry, looked up): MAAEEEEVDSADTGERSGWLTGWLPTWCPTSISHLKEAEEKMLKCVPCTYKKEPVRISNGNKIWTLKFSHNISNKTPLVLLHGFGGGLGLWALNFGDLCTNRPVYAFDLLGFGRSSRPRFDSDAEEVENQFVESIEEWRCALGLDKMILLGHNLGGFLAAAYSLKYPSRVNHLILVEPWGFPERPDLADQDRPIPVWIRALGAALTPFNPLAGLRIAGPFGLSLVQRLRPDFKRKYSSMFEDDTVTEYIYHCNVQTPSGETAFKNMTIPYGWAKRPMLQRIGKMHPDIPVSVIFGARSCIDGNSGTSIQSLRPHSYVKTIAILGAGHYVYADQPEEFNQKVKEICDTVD
KKLEB cytotox = reduces viability of KKLEB cystic fibrosis airway cells; KKLEB CF airway cells viability, ATPlite luminescence, overnight; hits give low values; cells stimulated with P. aeruginosa culture filtrate; activity change (cytotoxicity), % at 5 µM; 360,000 compounds, 0.36% hits;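 active = corrected activity change at or below -50% at 5 µM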
CF NFkB block = cystic fibrosis NF-kB activation inhibition; inhibition, % at 5 µM; AID 588850; 360,000 compounds, 0.86% hits; KKLEB NF-kB-GFP reporter, PAF-induced, GFP fluorescence overnight;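 active = at least 50% inhibition at 5 µM, scaled per plate between neutral and stimulator controls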;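 also: PAF is a Pseudomonas aeruginosa culture filtrate used as stimulus; plate controls were PAF-stimulated DMSO wells for no effect and unstimulated DMSO wells for full effect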
Peg3 promoter = inhibitors of Peg3 promoter | HeLa PEG-Prom luciferase reporter, luminescence, overnight | inhibition, % at 20 µM | 360,000 compounds, 1.7% hits | AID 588405;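 active = inhibition of at least 50% at 20 µM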
TRPM1 prom inh = inhibitors of MITF-driven TRPM1 promoter in melanoma cells | SK-MEL-5 TRPM1 promoter luciferase, 24 h | inhibition, % at 12.5 µM | 330,000 compounds, 0.83% hits;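 active = mean inhibition across replicates of 60% or more, whatever share of single replicates reaches that level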
ABHD5 PLIN5 conf = ABHD5-PLIN5 interaction inhibition, confirmed; biochemical ABHD5-PLIN5 interaction, luminescence; inhibition, % at 4 µM; 2,200 compounds, 67% hits; shares compounds with ABHD5-PLIN5 inh; in the data active = inhibition above about 23%;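 also: 0% = DMSO vehicle wells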
HNF4 counter = active in HNF4 split-luciferase counter-screen for ABHD5-PLIN5 inhibitors; shares compounds with ABHD5-PLIN5 inh; HNF4 dimerization, luminescence, biochemical; inhibition, % at 4 µM; 2,200 compounds, 77% hits; AID 651674;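 active = mean inhibition across replicate wells exceeding the computed hit threshold, cut at about 13% in these data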;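 also: light from luciferase halves that rejoin when HNF4 fusion proteins dimerize; 0% = DMSO only wells and the 100% control is not given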
Mdm2 MdmX conf = confirmation of inhibitors of human Mdm2/MdmX interaction, set 2 | shares compounds with HIF-2a block | SaOS-2 split-luciferase Mdm2/MdmX complementation, luminescence | inhibition, % at 8 µM | 740 compounds, 99% hits | AID 504601;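 active = mean inhibition of the luminescence signal across two replicates at or above 26 percent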
HIF-2a conf = confirmation of HIF-2a inhibitors; shares compounds with HIF-2a block; 786-0 RCC cells, HIF-2a luciferase reporter luminescence, overnight; inhibition, % at 18.8 µM; 1,800 compounds, 56% hits; AID 651580;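 active = mean inhibition across four replicates of at least 40 percent at the single tested concentration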
HIF-1a cs = inhibits HIF-1a reporter, a counter-screen for HIF-2a inhibitors; shares compounds with HIF-2a block; MiaPaCa-2 HIF-1a luciferase reporter, desferoxamine, overnight; inhibition, % at 18.8 µM; 1,800 compounds, 72% hits;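 active = mean inhibition of the reporter signal across four replicates at the single tested dose of 50% or more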
Active calls of the source: *; / = no result shown.

SMILES	HIF-2a block	ABHD5-PLIN5 inh	KKLEB cytotox	CF NFkB block	Peg3 promoter	TRPM1 prom inh	ABHD5 PLIN5 conf	HNF4 counter	HIF-2a conf	HIF-1a cs	others
Cc1ccccc1NC(=O)N1CCNC(=O)C1CC(=O)Nc1cc(Cl)ccc1Cl (stereo not given)	-4	8	20	-146	-5	-7	/	/	/	/
CCOC(=O)c1c(C)n(C)c2ccc(OCC(O)CNC(CC)CO)cc12 (stereo not given)	4	3	-4	3	2	5	/	/	/	/
O=c1cc(-c2ccc(Cl)cc2)oc(=O)[nH]1	7	-2	-6	-12	2	8	/	/	/	/
CCOc1cc(/C=C2\CN(CC)C/C(=C\c3ccc(O)c(OCC)c3)C2=O)ccc1O	93*	83*	-40	87*	110*	93*	94*	81*	/	/	Mdm2 MdmX conf=102*
CCN(CC)CCN1C(=O)/C(=C\c2ccc(Cl)c([N+](=O)[O-])c2)SC1=Nc1ccc(OC)cc1	96*	39*	-82*	99*	102*	94*	27*	14*	54*	104*
O=C(/C(=C/c1ccc(Cl)cc1)c1nc2ccccc2[nH]1)c1cccs1	93*	58*	-61*	98*	106*	95*	101*	94*	/	/	Mdm2 MdmX conf=102*
Cc1ccccc1CS(=O)(=O)c1nnc([C@H](CC(C)C)NC(=O)OC(C)(C)C)o1	69*	45*	-2	49	96*	84*	69*	90*	14	-5
CCn1cnc2c1c(=O)n(CC(=O)Nc1cc(C)on1)c(=O)n2Cc1ccccc1	17	-5	-3	6	2	5	/	/	/	/
CCOC(=O)c1c(NC(=O)/C=C/C(=O)O)sc(C)c1-c1ccc(C(C)(C)C)cc1	-21	35*	-86*	66*	29	35	71*	27*	/	/	Mdm2 MdmX conf=103*
CN(CC1CCCO1)S(=O)(=O)c1ccc(C(=O)NCc2ccccc2)cc1 (stereo not given)	16	-10	-3	-4	13	8	/	/	/	/
O=c1[nH]nc2c3ccccc3occ1-2	0	-13	/	/	/	/	/	/	/	/
O=C1C=CC(=O)N1CCCCCCCCCCN1C(=O)C=CC1=O	71*	58*	-25	74*	102*	91*	68*	106*	61*	80*
Cc1cccn2c(=O)c3cc(C(=O)NCc4ccco4)c(=N)n(C(C)C)c3nc12	11	27*	2	-7	-4	-6	6	18*	/	/
Oc1ccc(C[C@@H](CN2CCC[C@@H]2CN2C(=S)NC[C@@H]2Cc2ccccc2)N2C[C@H](Cc3ccccc3)N(CCc3ccccc3)C2=S)cc1	-8	11	-17	4	-17	/	/	/	/	/
CCCCOc1cc(C(=O)OCCN(CC)CC)ccc1N	4	0	2	-11	2	-1	/	/	/	/
CC1=CC(C)(C)Nc2ccc(OC(=O)c3ccco3)cc21	81*	67*	2	24	46	8	91*	91*	83*	92*
CS(=O)(=O)c1nc(-c2ccc(F)cc2)cc(C(F)(F)F)n1	95*	51*	-96*	92*	106*	97*	63*	99*	55*	102*
COc1ccc(/C=C/c2cc(-c3ccc(C)cc3)o[n+]2C)cc1	43*	28*	-62*	56*	67*	88*	44*	31*	54*	103*	Mdm2 MdmX conf=102*
COc1ccccc1-c1cc(SC)c(C#N)c(=O)o1	42*	67*	-45	27	82*	15	89*	93*	33	-9
CCCNC(=O)c1nnsc1S(=O)(=O)c1ccc(Cl)cc1	79*	77*	-48	89*	101*	86*	80*	108*	69*	57*	Mdm2 MdmX conf=103*
Cc1cccn2c(=O)c3cc(C(=O)NCCc4ccccc4)c(=N)n(Cc4ccco4)c3nc12	93*	26*	-8	4	31	-9	6	17*	4	83*	Mdm2 MdmX conf=29*
O=C(C=C1SCCS1)/C=C/c1ccco1	-177	31*	4	3	-179	-10	44*	48*	/	/
CCOc1ccc(NC(=O)/C(C=Nc2ccccc2)=C(\C)O)cc1	-59	0	-4	5	-61	-27	/	/	/	/
COc1ccc(C2C(Oc3ccccc3)C(=O)N2c2cc(C)ccc2C)cc1OC (stereo not given)	-5	3	2	0	17	-1	/	/	/	/
CN(C)/C=N/c1nc(Sc2ccc(C(F)(F)F)cc2[N+](=O)[O-])n[nH]1	6	-1	-15	13	2	7	/	/	/	/
SMILES	HIF-2a block	ABHD5-PLIN5 inh	KKLEB cytotox	CF NFkB block	Peg3 promoter	TRPM1 prom inh	ABHD5 PLIN5 conf	HNF4 counter	HIF-2a conf	HIF-1a cs	others
CCOc1ccccc1NC(=O)C(CC)Sc1nc2ccncc2[nH]1 (stereo not given)	10	-7	6	-12	16	13	/	/	/	/
CN(C)C(=O)CN1C(=O)NC(c2ccccc2)(c2ccccc2)C1=O	4	5	-10	6	8	-5	/	/	/	/
Cc1cc(C)c(C#N)c(Sc2nc(C)c([N+](=O)[O-])c(C)c2C#N)n1	90*	31*	-28	8	98*	/	36*	27*	26	40
Cc1cc(NS(=O)(=O)c2ccc(NC(=O)/C=C/c3ccc(C)o3)cc2)nc(C)n1	3	29*	-8	4	10	7	51*	60*	/	/
COc1cc([N+](=O)[O-])ccc1NC(=O)c1cccc(NC(=O)C(C)C)c1	-23	-2	1	-15	-1	-12	/	/	/	/
CNC[C@H](Cc1ccccc1)NC[C@@H](Cc1cccc2ccccc12)NCCc1ccc(C)cc1	22	39*	-50*	43	97*	-6	5	14*	/	/	Mdm2 MdmX conf=101*
O=[N+]([O-])c1ccc(Sc2ccncn2)c([N+](=O)[O-])c1	70*	29*	-55*	90*	97*	/	41*	41*	61*	104*
